From PubChem BioAssay
LASV entry inh – Lassa virus entry inhibition | hit rate 1.2% among 300,000 | Potency, µM (series often up to 37.9 µM), without a hit: at the highest dose activity change, negative = inhibition, actives largely listed as inhibitors | Lassa virus pseudotype entry inhibition, cell reporter | AID 540256; calls by dose curve; tested in HEK293 cells; also: potency is read from the fitted curve at half-maximal effect; nearly all actives have a fitted effect of over 50% in size
HCMV inh – inhibitors of human cytomegalovirus | HFF cells, HCMV-luciferase reporter, 72 h; active compounds read low | activity change, negative = inhibition, % at 57.5 µM | hit rate 4.5% among 410,000 | AID 1259415; in the data active = activity change below about -60%; inconclusive = no clear call, values can overlap the other calls; inactive = above about -39%
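Luciferase read-out from HCMV-luciferase-infected HFFs (MOI 1 PFU/cell) 72 h post infection at 37C; compounds added after 16 h cell attachment; activity normalized between buffer-only basal and Salinomycin (10uM) inhibitor controls.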
Marburg entry inh – inhibitors of Marburg virus binding or cell entry; Marburg virus pseudotyped entry inhibition, cell reporter; Potency, µM (doses to about 37.8 µM), inactives show at the highest dose activity change, negative = inhibition, usual class: inhibitors; hit rate 1.8% among 300,000; AID 540276; calls by dose curve; tested in HEK293 cells; also: potency is read from the fitted curve at half-maximal effect
FMDV inh – antivirals against foot and mouth disease virus. FMDV antiviral cell-based qHTS. Potency, µM (top dose mostly 57.9 µM), for inactives: at the top dose activity change, negative = inhibition, hits mostly inhibitors. hit rate 1.2% among 410,000. AID 1159524; calls by dose curve; tested in HEK293T cells; also: read-out not given here; potency is read from the fitted curve at half-maximal effect; nearly all actives have a fitted effect of over 45% in size
HCV inh – inhibitors of hepatitis C virus infection | Potency, µM (highest dose often 41.8 µM), without a hit: top-dose activity change, negative = inhibition, hits mostly inhibitors | hit rate 3.4% among 340,000 | Huh7.5.1 HCVcc-Cre infection, luciferase reporter, 44 h | AID 651820; active = well fitted inhibition curve with a large enough effect; inconclusive = small, poorly fitted or top-dose-only effect, or another doubt; inactive = no such curve, though single readings can be large or run the other way; also: potency is read from the fitted curve at half-maximal effect
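Compounds are dispensed onto cells plated 4 h earlier at 1,000 per well, with HCVcc-Cre virus (about 0.5 moi) added next. Following 44 h of culture, luminescent signal is measured for 15 sec after 15 min with substrate at room temperature.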
Active calls of the source: *; ? = inconclusive; . = no result given; [ ] = remark or other dose. Rows were chosen to be rich in hits. Some 7.9% of all compounds tested hit in one or more screens of this group. % is scaled to controls: 0 for no effect and ±100 for the full control effect.

SMILES | LASV entry inh | HCMV inh | Marburg entry inh | FMDV inh | HCV inh
Cc1ccc(-n2nnc3c(SCC(=O)NCC4CCCO4)ncnc32)cc1 (configuration not stated) | ? | . | -17.7% | ? | 1.5%
O=C(Cn1cnc([N+](=O)[O-])c1)Nc1cc(Oc2ccc(Cl)cc2Cl)cc([N+](=O)[O-])c1 | ? | -73.2* | ? | -10.0% | 6.31µM*
CCN1CCN(c2cc(C)c3cc(NC(=O)Cc4ccccc4OC)ccc3n2)CC1 | 0.5% | 7.5 | -24.2% | 0.7% | ?
OCCN1CCN(c2ncnc3c2c(-c2ccccc2)cn3-c2ccc(F)cc2)CC1 | -5.2% | -12.4 | ? | ? | -11.2%
COc1cc2c(c(OC)c1)[C@H](C=Cc1ccccc1)[C@@H]([C@H](O)CO)OC2 | . | . | 17.0%[14.2 µM] | . | .
Cc1ccc(-c2csc(NC(=O)C3=COCCO3)n2)cc1 | -26.7% | 42.3 | ? | -16.1% | ?
CC(C)OCCCn1c(=S)[nH]c2ccc(N3CCOCC3)cc2c1=O | 5.8µM* | -21.7 | ? | ? | ?
CC(C)OC(=O)[C@@H](CC(=O)O)NCc1ccccc1 | . | . | 0.2% | . | .
O=C(NCC1Cc2cccc(-c3ncccn3)c2O1)C1CCOC1 (configuration not stated) | . | . | . | -13.4% | .
Cc1ccc(C(=O)Nc2cccc(-c3nc(CNC(=O)C4(C)CC4)c(C)o3)c2)s1 | . | . | . | 27.6% | .
CC(C)C[C@H]1CNC(=S)N1C[C@H]1CCCN1C[C@H](CC(C)C)N1C[C@H](Cc2ccc(O)cc2)N(CC2CCCCC2)C1=S | . | ? | . | -20.0% | .
CCOC(=O)N/N=C1/C[C@@H](O)[C@@H](O)[C@@H]2[C@H]3C(=O)N(c4ccc(F)cc4F)C(=O)[C@@H]3CC[C@@H]12 | . | . | -21.5%[14.2 µM] | . | .
C=CCN(c1ccccc1Cl)S(=O)(=O)c1cccc(C(=O)OCC(=O)N(C)C2CCS(=O)(=O)C2)c1 (configuration not stated) | ? | -30.6 | ? | -28.1% | 3.55µM*
Cc1ccc(NC(=O)Cn2nc(Cc3ccncc3)c3ccccc3c2=O)c(Cl)c1 | 18.6%[46.1 µM] | -96.9* | 10.0%[46.1 µM] | -19.9% | .
Cc1cccc(CNC(=O)c2ccc3nc(-c4ccccc4)c(-c4ccccc4)nc3c2)c1 | . | 1.6 | -1.9%[46.1 µM] | -18.7% | .
COc1ccc(Cn2c(=O)n(-c3ccc(C)cc3)c(=O)c3c2c2cc(C)ccc2n3C)cc1 | ? | 21.6 | . | -14.5% | .
CC(C)c1ccc(N(C(=O)c2csnn2)C(C(=O)NC2CCCC2)c2cccnc2)cc1 (configuration not stated) | 1.58µM* | -20.1 | -9.0%[46.1 µM] | 1.2% | 0.8%
CCN(CC(=O)Nc1ccccc1C(F)(F)F)C(=O)/C=C/c1ccc(Cl)c([N+](=O)[O-])c1 | -1.4% | -16.6 | 4.8% | -22.5% | ?
COc1ccc(CNC(=O)Nc2nnc([C@H]3C[C@H](O)[C@@H](CO)O3)s2)cc1 | . | -97.2* | . | -16.1% | .
CCCOc1cc(N(CC)CC)ccc1/C=C(/C#N)c1nc2ccc(C)cc2[nH]1 | -26.7% | ? | ? | ? | ?
COc1ccccc1/C=C/C=N/NC(=O)c1cc(-c2ccc(C)o2)[nH]n1 | ? | ? | ? | -6.3% | 10µM*
COc1ccc(-c2cnc3c(NC=O)cc(-c4ccccc4OC)cn23)cc1OC | . | -79.7* | . | ? | .
CCCn1c(N)c(C(=O)CSc2nc3ccccc3s2)c(=O)[nH]c1=O | ? | -66.1* | ? | ? | ?
O=C(CN1Cc2ccccc2OC(c2ccsc2)C1)NCc1ccc2c(c1)OCO2 (configuration not stated) | . | . | . | -2.6% | .
CN(CP(=O)(O)C(O)c1ccccc1)S(C)(=O)=O (configuration not stated) | -1.2% | -88.0* | -2.2% | -3.5% | 13.8%
SMILES | LASV entry inh | HCMV inh | Marburg entry inh | FMDV inh | HCV inh
c1ccc(COc2ccc(CNCc3cccnc3)cc2)cc1 | -8.0% | -3.9 | ? | 7.5% | -20.6%
C(=NN=C(NN=Cc1cccs1)NN=Cc1cccs1)c1cccs1 | ? | -2.3 | ? | -6.7% | 10µM*
O=C(COC(=O)CCN1C(=O)/C(=C\C=C\c2ccccc2)SC1=S)Nc1cc(F)ccc1F | ? | -62.0* | ? | ? | 3.9%
Cc1cccc(-c2nc(C(N)=O)c3c(n2)n(-c2ccc4c(c2)OCO4)c(=O)n3C)c1 | -22.9%[46.1 µM] | 7.3 | ? | -5.7% | .
O=c1cc(-c2ccccc2)[nH]c2ccc(F)cc12 | ? | -62.0* | -44.6% | 4.8% | -9.6%
O=C(NCc1ccccc1C(F)(F)F)c1cccc2c1C(=O)c1ccc(N3CCOCC3)cc1S2(=O)=O | . | -13.1 | . | 4.3% | -5.7%
CSc1nn(Cc2ccc(F)cc2)c(N(C(C)=O)C(C)=O)c1S(=O)(=O)c1ccccc1 | -27.2%[46.1 µM] | 10.0 | ? | 10.5% | .
C=CCn1c(SCC(=O)c2ccc(O)c(O)c2)nnc1-c1cccc(Cl)c1 | . | 22.8 | . | -27.3% | 3.98µM*
Cc1cccc(NC(=O)Cn2cc(C(=O)C3CCCCC3)c3ccccc32)c1C | -29.0%[46.1 µM] | -92.6* | ? | ? | .
O=C1OCC/C1=C1/NCCNC1=O | . | -22.5 | . | -7.4% | .
C/C(CCN1CCc2nc(-c3ccccc3)c(-c3ccccc3)cc2C1)=N\O[C@H](C)CN1CCCCc2nc(C)c(C)cc21 | . | . | 24.9%[14.2 µM] | . | .
CCOC(=O)CN(C(=O)CSc1nnnn1C)c1ccccc1 | -17.0%[46.1 µM] | 57.9 | 10.1%[46.1 µM] | 3.1% | 8.7%
CCN1CCCC1CNC(=O)c1ccc(Sc2ccccc2Cl)c([N+](=O)[O-])c1 (configuration not stated) | -21.4% | ? | ? | -20.8% | 5.62µM*
Cc1cccc(C)c1OCC(O)CNC(C)c1ccccc1 (configuration not stated) | ? | -36.3 | ? | -22.5% | 12.6µM*
Cc1[nH]n(-c2ccccc2)c(=O)c1C(=O)Nc1ccccc1 | 14.4%[46.1 µM] | -14.9 | 10.8%[46.1 µM] | 16.6% | 1.1%
Cc1nc2ccccc2c(=O)n1CCc1ccccc1 | . | 63.4 | . | -7.9% | -0.2%
Cc1ccccc1NC(=O)c1c(NC(=O)C(F)(F)F)sc2c1CCCCC2 | ? | -102.1* | . | ? | .
COc1ccc(-c2oc(NC(C)=O)c(C#N)c2-c2ccc(OC)cc2)cc1 | 6.6% | 23.0 | -1.4% | -10.7% | -16.2%
CCOc1ccccc1NC(=S)NCCc1ccc(F)cc1 | . | -64.8* | . | 22.0% | ?
CCOc1ccc(-n2c(-c3cccs3)nc3ccccc3c2=O)cc1 | -6.4%[46.1 µM] | -66.2* | ? | ? | ?
CCCCC(=O)N(CCOC)c1nnc(-c2cccnc2)s1 | -10.3%[46.1 µM] | -16.3 | ? | 20.5% | 24.2%
Cc1ccc(C(=O)NCCC2=CCCCC2)cc1S(=O)(=O)N1CCCCC1 | 7.94µM* | -32.2 | ? | -0.6% | ?
COc1ccc(C2=NCC(=S)Nc3ccc(Cl)cc32)cc1Cl | . | -62.8* | . | ? | -12.9%
COc1cccc(C(=O)N(Cc2cc3cc4c(cc3nc2N(C)C)OCO4)CC2CCCO2)c1 (configuration not stated) | . | . | . | 11.0% | .
O=C(N/N=C/c1cccs1)c1cc(-c2ccncc2)nc2ccccc12 | ? | -72.3* | -37.1% | ? | ?
C[C@H](Nc1nc(Br)cnc1N)c1ccccc1 | . | 11.3 | . | . | .
Cc1ccc(NS(=O)(=O)c2ccc3nc(-c4ccccc4)[nH]c3c2)cc1Cl | ? | -9.7 | 15.7%[46.1 µM] | 52.1% | .
O=C(NCc1cccc(Cl)c1)c1ccc2c(c1)nc1n2CCOC1 | 7.7%[46.1 µM] | 0.1 | . | 19.4% | .
CCN1CCN(CC(=O)Nc2ccc(S(=O)(=O)N3C(C)CCCC3C)cc2)CC1 (configuration not stated) | 8.9% | -99.4* | 1.6%[46.1 µM] | 4.5% | 16.5%
